Drawing on PubChem BioAssay, this text covers z-score and composite z-score for 13 molecules.

Each structure is given as a SMILES string. Activity calls are given as the source filed them. Unless noted, the rule behind the calls is not given here.

Assay [1] is described as follows: resazurin metabolic signal in HepG2 cells – cell-based, resazurin fluorescence, 24 h, PK04 Diversity Set, profiling panel (AID 1172). Note: test concentration not given here. As to conditions: HepG2 viability, higher = more signal.
The nature of assay [2]: budding yeast growth changes without added modifier – OD600, strain BY4716, 24 h, basal condition, primary screen (AID 1173). Particulars: S. cerevisiae BY4716 growth, OD600, 24 h; higher = more signal, called active from +8 up or from −8 down.
A short description of assay [3]: viability profiling in MM1S myeloma cells – cell-based, resazurin fluorescence, basal, 24 h, PK04 Diversity Set, profiling panel (AID 1174).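 Note: MM1S multiple myeloma cell line; test concentration not given here.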 As to conditions: higher = more signal, called active from +8 up or from −8 down.
Assay [4] has as its target Dihydroorotate dehydrogenase (quinone), mitochondrial (Plasmodium falciparum (isolate 3D7)) (UniProt Q08210). Description: inhibition of P. falciparum DHODH – biochemical, C-terminal His tag, absorbance 600 nm, primary screen (AID 1175).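 Note: recombinant parasite enzyme with a five histidine tag at its C terminus; test concentration not given here.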 Particulars: PfDHODH enzyme, DCIP absorbance 600 nm; higher = more signal, called active from +8 up or from −8 down.
Assay [5] is described as follows: inhibition of PAO1 biofilm formation – strain PAO1, LB-PBS medium, absorbance 600 nm, primary screen (AID 1176). Note: test concentration not given here. Particulars: P. aeruginosa PAO1 growth/biofilm, A600, 12 h; higher = more signal.
A short description of assay [6]: growth modulation of vineyard yeast isolate – strain RM11-1a, OD600, basal, 24 h, primary screen (AID 1177).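 Note: cultures grown under basal conditions with no added stressor; test concentration not given here.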 Particulars: S. cerevisiae RM11-1a growth, OD600, 24 h; higher = more signal, called active from +8 up or from −8 down.
A short description of assay [7]: growth of efflux-deficient E. coli DRC39 – strain DRC39, OD650, 24 h, E. coli filamentation inducers, primary screen (AID 1178).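 Note: growth measured as culture turbidity by optical density at 650 nm; test concentration not given here.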 Particulars: E. coli DRC39 acrAB, higher = more signal, called active from +8 up or from −8 down.
Assay [8] can be described thus: growth of efflux-deficient E. coli DRC39 – strain DRC39, OD650, 48 h, E. coli filamentation inducers, primary screen (AID 1179).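 Note: screen aims at cell division blockers that make cells filament.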 As to conditions: E. coli DRC39 delta-acrAB growth, higher = more signal, called active from +8 up or from −8 down.
Assay [9] can be described thus: viability profiling in RPMI8226 myeloma cells – cell-based, resazurin fluorescence, basal, 24 h, PK04 Diversity Set, profiling panel (AID 1180).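 Note: RPMI8826 multiple myeloma cell line at 5000 cells per well; test concentration not given here.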 Particulars: higher = more signal.
For assay [10], the target named is E3 ubiquitin-protein ligase XIAP (Homo sapiens) (UniProt P98170). Kind of assay: small molecules binding XIAP protein – biophysical, small-molecule microarray, fluorescence 635 nm, primary screen (AID 1181).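 Note: score merges 667 nm emission and signal to noise over triplicate slides.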 As to conditions: higher = more signal.
E3 ubiquitin-protein ligase XIAP (Homo sapiens), sequence (P98170 whole entry, looked up): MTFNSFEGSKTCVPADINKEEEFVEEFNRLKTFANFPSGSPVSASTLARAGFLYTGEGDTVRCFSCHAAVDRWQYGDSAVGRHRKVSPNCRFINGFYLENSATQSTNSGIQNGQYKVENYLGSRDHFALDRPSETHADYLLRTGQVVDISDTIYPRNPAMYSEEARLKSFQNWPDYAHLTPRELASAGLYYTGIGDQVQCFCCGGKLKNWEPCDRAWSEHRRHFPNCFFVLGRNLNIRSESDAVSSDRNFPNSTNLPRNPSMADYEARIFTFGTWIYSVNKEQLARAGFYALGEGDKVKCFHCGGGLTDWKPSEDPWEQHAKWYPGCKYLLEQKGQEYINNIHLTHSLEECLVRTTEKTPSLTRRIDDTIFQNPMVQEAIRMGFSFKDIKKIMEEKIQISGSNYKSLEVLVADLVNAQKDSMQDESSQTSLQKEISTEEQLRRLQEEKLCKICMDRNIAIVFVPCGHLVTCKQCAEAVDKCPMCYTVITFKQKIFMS

Dihydroorotate dehydrogenase (quinone), mitochondrial (Plasmodium falciparum (isolate 3D7)), sequence (Q08210 whole entry, looked up): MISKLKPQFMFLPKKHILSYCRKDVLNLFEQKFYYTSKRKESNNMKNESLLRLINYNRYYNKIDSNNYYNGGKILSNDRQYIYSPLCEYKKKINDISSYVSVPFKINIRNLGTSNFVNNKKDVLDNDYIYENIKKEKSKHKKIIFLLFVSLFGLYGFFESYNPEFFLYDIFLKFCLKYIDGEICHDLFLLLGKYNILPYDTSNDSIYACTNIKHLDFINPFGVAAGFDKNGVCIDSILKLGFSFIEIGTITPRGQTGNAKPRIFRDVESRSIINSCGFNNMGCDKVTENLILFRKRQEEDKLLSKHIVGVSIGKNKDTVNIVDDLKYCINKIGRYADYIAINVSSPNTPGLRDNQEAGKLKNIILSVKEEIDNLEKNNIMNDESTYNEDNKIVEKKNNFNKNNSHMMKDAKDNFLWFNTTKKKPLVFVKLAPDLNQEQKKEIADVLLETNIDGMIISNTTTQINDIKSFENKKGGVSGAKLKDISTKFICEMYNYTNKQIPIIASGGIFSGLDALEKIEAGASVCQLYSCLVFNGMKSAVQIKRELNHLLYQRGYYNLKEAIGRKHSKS

Turning to `COCCOC(=O)N1C(=O)[C@@]2(c3cc(C#CC4=CCCCC4)ccc31)[C@H](C(=O)NC[C@H](O)c1ccccc1)[C@H]1C(=O)O[C@H](c3ccccc3)[C@H](c3ccccc3)N1[C@@H]2c1ccccc1OCCO`, the z-score in assay [1] is -1.57; in assay [2], 1.76 (inactive); in [3], -4.83 (inactive); in assay [5], 3.52 (inactive); in [6], 2.69 (inactive); in [7], -0.504 (inactive). For the same molecule, the z-score in [8] was -0.542 (inactive); in assay [9] it was -4.64. The composite z-score in assay [4] was 0.271 (inactive); in assay [10] it was 0.175.
Turning to `C#CCNC(/C=C/c1ccccc1)CO` (stereo not given), the z-score in assay [1] was -0.316; in assay [2], 0.668 (inactive); in assay [3], -0.498 (inactive); in assay [5], 0.449 (inactive); in assay [6] it was 1.62 (inactive); in assay [7] it was 0.238 (inactive). The z-score in assay [8] is 0.188 (inactive); in assay [9], -0.153. Moreover, the composite z-score in assay [4] is 0.657 (inactive); in assay [10], 0.0338.
In the case of `COCCOC(=O)N1C(=O)[C@@]2(c3cc(C#CCNC(N)=O)ccc31)[C@H](C(=O)N1CCCCCCC1)[C@H]1C(=O)O[C@H](c3ccccc3)[C@H](c3ccccc3)N1[C@@H]2c1ccccc1OCCO`, the z-score was 0.0533 in assay [1]; 1.41 (inactive) in assay [2]; 0.188 (inactive) in [3]; 2.08 (inactive) in assay [5]; 2.43 (inactive) in assay [6]; 0.532 (inactive) in assay [7]. Moreover, the z-score in assay [8] was 0.614 (inactive); in assay [9], 0.368. Moreover, the composite z-score is 0.641 (inactive) in assay [4] and 0.291 in assay [10].
As for `CCCC[C@@H]1C[C@H]1[C@@H](NC(=O)c1ccccc1)c1ccccc1C(F)(F)F`, the z-score in assay [1] was 0.826; in [2] it was 0.66 (inactive); in assay [3] it was -0.159 (inactive); in assay [5] it was 0.951 (inactive); in assay [6], -0.114 (inactive); in assay [7], -0.372 (inactive). Further, the z-score in assay [8] is -0.464 (inactive); in [9] it was 0.0311. Besides, the composite z-score was -0.454 (inactive) in [4] and -0.261 in [10].
Regarding `C=CCC(OC(C)=O)[C@@H]1[C@@H](N(Cc2cccc3ccccc23)C(=O)c2ccc(C)cc2)c2cc(OCCCO)ccc2N1C(=O)c1ccc(-c2ccccc2)cc1` (stereo not given in full), the z-score in assay [1] is 0.335; in assay [2] it was -0.93 (inactive); in [3], 1.01 (inactive); in [5], -0.0178 (inactive); in assay [6], -1.51 (inactive); in assay [7], 0.611 (inactive). The z-score is 0.861 (inactive) in [8] and 0.734 in assay [9]. Further, the composite z-score was -2 (inactive) in [4] and 0.146 in [10].
Take `COC(=O)[C@@]1(Cc2ccc(OC)cc2)[C@H]2c3cc(C(=O)N(C)C)n(Cc4ccc(C)c(F)c4F)c3C[C@H]2CN1C(=O)c1ccccc1`: the z-score was 0.819 in assay [1]; 1.45 (inactive) in assay [2]; 0.468 (inactive) in assay [3]; 0.0944 (inactive) in [5]; 2.26 (inactive) in [6]; 0.423 (inactive) in assay [7]. Further, the results for the z-score in assay [8] and in assay [9] were -0.373 (inactive) and 1.37, respectively. Besides, the composite z-score in [4] was 0.164 (inactive); in assay [10], 0.385.
For the molecule `O=C1O[C@H](c2ccccc2)[C@H](c2ccccc2)N2[C@H]1[C@@H](C(=O)Nc1nc3ccccc3s1)[C@]1(C(=O)Nc3ccc(C#CC4(O)CCCCCC4)cc31)[C@H]2c1ccc(O)cc1`, the z-score in assay [1] is -0.629; in [2], -0.945 (inactive); in assay [3] it was -1.55 (inactive); in assay [5], 1.44 (inactive); in assay [6], -0.124 (inactive); in [7], -0.492 (inactive). Moreover, the z-score is -0.716 (inactive) in [8] and -1.36 in assay [9]. In addition, the figures for the composite z-score in assay [4] and in assay [10] were 0.0022 (inactive) and -0.0426, respectively.
`CCOC(=O)C[C@H]1[C@H](OC(=O)Cc2ccc3c(c2)OCO3)[C@@H](NC(=O)c2ccc3ccccc3c2)c2cc(OCCCO)ccc2N1C(=O)Cc1ccc(OC)cc1`: the z-score was 0.329 in assay [1]; -0.566 (inactive) in [2]; -0.162 (inactive) in [3]; 0.0642 (inactive) in assay [5]; -1.66 (inactive) in assay [6]; 0.37 (inactive) in [7]. In addition, the z-score in assay [8] was 1.11 (inactive); in assay [9], 0.202. Moreover, the results for the composite z-score in [4] and in [10] were -1.09 (inactive) and -0.0151, respectively.
Regarding `COCCCNC(=O)[C@@]1(c2ccc([N+](=O)[O-])cc2)CC(=O)N(C2CCCCC2)[C@@H]1c1ccc(CO)cc1`, the z-score in assay [1] was 0.172; in [2], -0.27 (inactive); in [3] it was 0.337 (inactive); in [5] it was 0.814 (inactive); in assay [6], -0.491 (inactive); in assay [7], -0.131 (inactive). The results for the z-score in assay [8] and in [9] were -0.346 (inactive) and 0.946, respectively. Also, the composite z-score in assay [4] is -0.0394 (inactive); in assay [10], 0.147.
`C[C@]1(C(=O)NCCN2CCOCC2)c2ccccc2C(=O)N(Cc2ccccc2)[C@H]1c1ccc(CO)cc1`: the z-score in [1] is 0.702; in [2], -0.46 (inactive); in assay [3] it was 0.402 (inactive); in [5], 0.662 (inactive); in assay [6], 1.2 (inactive); in [7], 0.223 (inactive). Further, the results for the z-score in assay [8] and in assay [9] were 0.134 (inactive) and 0.85, respectively. Also, the figures for the composite z-score in assay [4] and in assay [10] were 1 (inactive) and 0.144, respectively.
For `CCCNC(=O)[C@@H]1c2ccccc2C(=O)N(C2CCCCC2)[C@H]1c1ccc(CO)cc1`, the z-score in assay [1] was 0.358; in [2], 1.27 (inactive); in assay [3], -0.206 (inactive); in [5], -0.329 (inactive); in [6] it was 1.61 (inactive); in [7], 0.619 (inactive). Further, the figures for the z-score in assay [8] and in assay [9] were 0.521 (inactive) and -0.154, respectively. Moreover, the composite z-score is 1.05 (inactive) in assay [4] and 0.304 in [10].
With `CC(c1ccccc1)C(O)C1C=CC2C(=O)N(C)C(=O)C2N1N(c1ccccc1)c1ccccc1` (stereo not given), the z-score in assay [1] is -1.22; in assay [2], -0.0972 (inactive); in [3], -1.91 (inactive); in assay [5] it was 0.419 (inactive); in assay [6], 0.265 (inactive); in assay [7], -0.502 (inactive). The figures for the z-score in [8] and in assay [9] were -0.0284 (inactive) and -1.8, respectively. For the same molecule, the composite z-score in assay [4] is -0.0374 (inactive); in [10], -0.0918.
Consider `CCCC=C(CCC)[C@@H](NC(=O)c1ccc(C(F)(F)F)cc1)c1ccccc1`, for which the z-score was -0.421 in assay [1]; 0.79 (inactive) in [2]; -0.507 (inactive) in assay [3]; 4.02 (inactive) in assay [5]; 0.513 (inactive) in assay [6]; 0.0948 (inactive) in [7]. Besides, the z-score was -0.221 (inactive) in assay [8] and -0.996 in assay [9]. Further, the composite z-score is -3.63 (inactive) in [4] and -0.253 in [10].
